Results taken from PubChem BioAssay (NCATS).
Records with an inconclusive call do not appear. Activity calls are given as the source filed them. Unless noted, the call rests on the fitted dose curve.

Experiments:
[1] = qHTS for Inhibitors of the Functional Ribonucleoprotein Complex (vRNP) of Lassa (LASV) Arenavirus: LASV Primary Screen - GLuc reporter signal (AID 1347082; calls by dose curve; tested in HEK293 reporter line; further: nearly all actives have a fitted effect of over 60% in size; further: potency means the concentration at half of the fitted maximal effect; on activity change, negative = inhibition: on the % scale 0 is the no-effect control and ±100 the full control effect)
[2] = qHTS for Inhibitors of the Functional Ribonucleoprotein Complex (vRNP) of Lassa (LASV) Arenavirus: Viability assay - alamar blue signal for LASV Primary Screen (AID 1347083; calls by dose curve; tested in HEK293 reporter line; further: nearly all actives have a fitted effect of over 80% in size; further: potency means the concentration at half of the fitted maximal effect)
[3] = qHTS for Inhibitors of the Functional Ribonucleoprotein Complex (vRNP) of Lymphocytic Choriomeningitis Arenaviruses (LCMV): Viability assay - alamar blue signal for LCMV Primary Screen (AID 1347085; calls by dose curve; tested in HEK293 reporter line; further: nearly all actives have a fitted effect of over 80% in size; further: potency means the concentration at half of the fitted maximal effect)
[4] = target: Nucleoprotein (Lymphocytic choriomeningitis virus (strain Armstrong)) (UniProt P09992); assay: qHTS for Inhibitors of the Functional Ribonucleoprotein Complex (vRNP) of Lymphocytic Choriomeningitis Arenaviruses (LCMV): LCMV Primary Screen - GLuc reporter signal (AID 1347086); further: nearly all actives have a fitted effect of over 70% in size; further: potency means the concentration at half of the fitted maximal effect; on activity change, negative = inhibition: on the % scale 0 is the no-effect control and ±100 the full control effect
Chain of Nucleoprotein (Lymphocytic choriomeningitis virus (strain Armstrong)) (P09992 whole entry, looked up): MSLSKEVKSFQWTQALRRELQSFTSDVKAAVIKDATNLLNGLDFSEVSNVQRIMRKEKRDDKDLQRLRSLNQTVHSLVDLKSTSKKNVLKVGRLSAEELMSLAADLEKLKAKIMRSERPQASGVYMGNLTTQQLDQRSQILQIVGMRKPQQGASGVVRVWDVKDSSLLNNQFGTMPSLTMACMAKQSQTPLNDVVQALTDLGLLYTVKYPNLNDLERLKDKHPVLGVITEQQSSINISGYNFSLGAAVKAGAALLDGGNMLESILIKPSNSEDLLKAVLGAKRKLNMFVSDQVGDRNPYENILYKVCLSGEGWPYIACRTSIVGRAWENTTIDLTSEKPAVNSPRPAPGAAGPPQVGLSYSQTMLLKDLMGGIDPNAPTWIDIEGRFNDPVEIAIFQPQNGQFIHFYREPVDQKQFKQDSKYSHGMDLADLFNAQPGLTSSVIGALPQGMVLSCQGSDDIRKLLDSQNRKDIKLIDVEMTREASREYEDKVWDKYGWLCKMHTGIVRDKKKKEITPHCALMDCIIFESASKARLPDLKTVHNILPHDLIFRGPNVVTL

[5] = Primary qHTS for small molecule stabilizers of the endoplasmic reticulum resident proteome: Secreted ER Calcium Modulated Protein (SERCaMP) assay (AID 1508630; active means well fitted curve in the direction sought with a large enough effect; an effect the other way counts as inactive or inconclusive; further: on the % scale 0 is the no-effect control and ±100 the full control effect)
Method in brief: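 GLuc-SERCaMP-expressing SH-SY5Y cells, pretreated 16 h with compound, are challenged with thapsigargin to empty ER calcium stores; after 4 h, coelenterazine is added directly to the medium and luminescence is imaged.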

[6] = Confirmation and Secondary Assay for Modulators of Hemoglobin Beta Chain Splicing at IVS2 654 locus (AID 910; active means well fitted curve in the direction sought with a large enough effect; an effect the other way counts as inactive or inconclusive;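 further: HeLa cells stably carrying EGFP split by mutant beta-globin IVS2-654 intron; per-well total GFP intensity by laser scanning cytometry after 2-day treatment; % of control where 0% means no effect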)
Method in brief: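 Readout: per-well total peak green fluorescence (488 nm ex, 500–520 nm em) from objects 5–250 µm, reflecting correct splicing of an EGFP-654 reporter. Compounds were applied for 2 days at 37 °C to overnight-plated HeLa EGFP-654 cells; controls were DMSO and 500 nM IVS2-654 PNA.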

[7] = Confirmation and Secondary Assay for Modulators of Hemoglobin Beta Chain Splicing at IVS2 705 locus (AID 930; active means well fitted curve in the direction sought with a large enough effect; an effect the other way counts as inactive or inconclusive;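 further: HeLa cells stably expressing the EGFP-705 splicing reporter; GFP fluorescence per well restored by corrected splicing of the IVS2-705 intron in EGFP; % of control where 0% means no effect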)
Method in brief: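 Assay measures total GFP intensity per well in HeLa EGFP-705 cells after 2 days with compound; mis-splicing normally truncates EGFP, so fluorescence indicates corrected splicing.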

[8] = qHTS Assay for Lipid Storage Modulators (AID 1519); details: Drosophila S3 cells, BODIPY lipid droplet/cell ratio, laser cytometry, cells loaded with oleic acid; for activity change, negative = inhibition: at 57.5 µM (top of the series); on activity change, negative = inhibition: on the % scale 0 is the no-effect control and ±100 the full control effect
Method in brief: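 Cells seeded at 5,000 per well were treated with compounds over a concentration series and loaded with oleic acid (400 uM, as added). Lipid droplet fluorescence (488 nm excitation, 500-530 nm channel) was read by laser-scanning cytometry and normalized to 20 uM Triacsin C.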

[9] = target: Ubiquitin carboxyl-terminal hydrolase 1 (Homo sapiens) (UniProt O94782); assay: Inhibitors of USP1/UAF1: Pilot qHTS (AID 504865; active means well fitted curve in the direction sought with a large enough effect; an effect the other way counts as inactive or inconclusive;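 further: rhodamine fluorescence freed from ubiquitin-rhodamine substrate followed over time; top concentration of the series differs between compounds; on the % scale 0 is the no-effect control and ±100 the full control effect; nearly all actives have a fitted effect of over 35% in size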)
Chain of Ubiquitin carboxyl-terminal hydrolase 1 (Homo sapiens) (O94782 whole entry, looked up): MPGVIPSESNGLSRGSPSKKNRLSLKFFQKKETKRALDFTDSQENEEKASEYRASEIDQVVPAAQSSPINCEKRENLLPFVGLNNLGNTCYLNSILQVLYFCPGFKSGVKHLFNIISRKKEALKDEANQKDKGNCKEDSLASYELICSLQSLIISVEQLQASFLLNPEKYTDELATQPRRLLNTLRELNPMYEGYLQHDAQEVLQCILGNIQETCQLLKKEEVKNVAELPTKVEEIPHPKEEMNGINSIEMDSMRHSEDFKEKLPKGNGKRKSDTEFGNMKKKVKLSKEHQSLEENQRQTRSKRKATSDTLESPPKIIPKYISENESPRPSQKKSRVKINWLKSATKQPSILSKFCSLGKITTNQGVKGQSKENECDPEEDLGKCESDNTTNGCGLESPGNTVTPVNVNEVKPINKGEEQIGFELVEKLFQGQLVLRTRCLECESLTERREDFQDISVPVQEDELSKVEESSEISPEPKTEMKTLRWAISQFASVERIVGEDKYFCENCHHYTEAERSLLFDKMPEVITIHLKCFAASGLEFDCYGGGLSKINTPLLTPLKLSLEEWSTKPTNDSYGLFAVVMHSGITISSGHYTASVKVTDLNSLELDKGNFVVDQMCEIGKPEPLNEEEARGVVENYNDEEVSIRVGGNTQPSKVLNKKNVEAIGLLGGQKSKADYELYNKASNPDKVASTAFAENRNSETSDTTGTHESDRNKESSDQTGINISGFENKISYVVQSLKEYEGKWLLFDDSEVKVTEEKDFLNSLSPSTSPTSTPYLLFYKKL
Method in brief: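 Deubiquitinase activity followed as kinetic rhodamine fluorescence release from 150 nM Ub-Rho. 1 nM USP1/UAF1 with compound, after 15 min room-temperature preincubation, in HEPES pH 7.8 buffer containing TCEP, EDTA, BSA and Tween-20.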

[10] = Confirmatory qHTS to identify inhibitors of SARS-CoV-2 cell entry (AID 1645844); further: potency means the concentration at half of the fitted maximal effect; nearly all actives have a fitted effect of over 45% in size
Method in brief: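 Luminescence from a luciferase reporter, read 48 hr after pseudotyped-particle addition, gives entry signal, normalised to spike-bearing PP wells and bald PP lacking fusion protein wells. Cells are Expi293F stably expressing human ACE2, compound-pretreated 1 hr.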

[11] = VSVG counterscreen qHTS to identify inhibitors of SARS-CoV-2 cell entry (AID 1645847); further: potency means the concentration at half of the fitted maximal effect; nearly all actives have a fitted effect of over 65% in size
Method in brief: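 Luminescence read after 48 h infection at 37 C with VSV-G-pseudotyped MLV particles, following 1 h compound exposure of Expi293F cells stably expressing human ACE2; scaled between bald particle and VSV-G particle wells.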

[12] = Cytotoxicity counterscreen for inhibitors of SARS-CoV-2 cell entry (AID 1645845); further: nearly all actives have a fitted effect of over 50% in size
Method in brief: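 48 h compound treatment (after 1 h preincubation), HEK293-ACE2 cells, 37 C/5% CO2; ATP luminescence endpoint; normalized to cell wells and media blanks.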

[13] = Primary qHTS to identify inhibitors of SARS-CoV-2 cell entry (AID 1645846); details: activity change, negative = inhibition: at 57.1 µM (top of the series) unless noted; further: nearly all actives have a fitted effect of over 45% in size
Method in brief: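 Entry measured by luciferase signal 48 h after adding SARS-CoV-2-S pseudotyped MLV particles to HEK293-ACE2 cells preincubated 1 h with compounds. Normalisation: bald particles and spike particles.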

[14] = target: Cytochrome P450 3A4 (Homo sapiens) (UniProt P08684); assay: qHTS Assay for Inhibitors and Substrates of Cytochrome P450 3A4 (AID 884; active means well fitted curve in the direction sought with a large enough effect; an effect the other way counts as inactive or inconclusive; further: on the % scale 0 is the no-effect control and ±100 the full control effect; nearly all actives have a fitted effect of over 50% in size)
Chain of Cytochrome P450 3A4 (Homo sapiens) (P08684 whole entry, looked up): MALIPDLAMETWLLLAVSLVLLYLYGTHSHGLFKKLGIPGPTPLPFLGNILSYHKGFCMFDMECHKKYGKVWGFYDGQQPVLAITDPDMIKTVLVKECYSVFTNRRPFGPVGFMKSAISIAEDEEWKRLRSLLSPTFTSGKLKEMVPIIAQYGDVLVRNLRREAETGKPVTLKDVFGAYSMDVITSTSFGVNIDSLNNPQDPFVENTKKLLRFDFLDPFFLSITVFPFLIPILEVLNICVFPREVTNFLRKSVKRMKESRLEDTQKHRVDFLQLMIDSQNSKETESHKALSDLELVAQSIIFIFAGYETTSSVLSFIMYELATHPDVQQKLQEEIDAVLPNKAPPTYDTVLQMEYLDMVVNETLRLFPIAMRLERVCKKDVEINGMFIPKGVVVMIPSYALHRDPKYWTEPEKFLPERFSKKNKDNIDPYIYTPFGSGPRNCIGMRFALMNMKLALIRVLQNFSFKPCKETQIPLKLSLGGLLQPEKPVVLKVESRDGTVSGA
Method in brief: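 20 nM human CYP3A4 with 25 uM Luciferin-PPXE (at KM) in 200 mM KPO4, preincubated 10 min with compound; NADPH regeneration started a 60 min RT reaction. Luciferin detected by luminescence, normalized to 57 uM ketoconazole as full inhibition.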

[15] = target: DNA dC->dU-editing enzyme APOBEC-3G (Homo sapiens) (UniProt Q9HC16); assay: qHTS for inhibitors of Vif-A3G interactions: Validation (AID 588379; active means well fitted curve in the direction sought with a large enough effect; an effect the other way counts as inactive or inconclusive; further: 0% is about no effect)
Chain of DNA dC->dU-editing enzyme APOBEC-3G (Homo sapiens) (Q9HC16 whole entry, looked up): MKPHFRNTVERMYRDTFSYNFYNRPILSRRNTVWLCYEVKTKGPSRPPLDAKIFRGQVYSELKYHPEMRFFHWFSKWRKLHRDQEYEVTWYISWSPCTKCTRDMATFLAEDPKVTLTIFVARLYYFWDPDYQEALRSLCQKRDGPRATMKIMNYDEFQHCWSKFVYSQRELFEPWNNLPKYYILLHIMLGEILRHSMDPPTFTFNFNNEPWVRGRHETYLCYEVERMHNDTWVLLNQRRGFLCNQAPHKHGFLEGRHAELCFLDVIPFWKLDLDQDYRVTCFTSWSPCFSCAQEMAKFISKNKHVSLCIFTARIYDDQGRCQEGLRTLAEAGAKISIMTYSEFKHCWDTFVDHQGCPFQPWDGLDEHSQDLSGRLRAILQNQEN
Method in brief: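 HeLa cells stably expressing Vif and A3G-eYFP, 700 cells/well, incubated overnight at 37 deg C, then exposed to compound overnight at 37 deg C. Inhibition of Vif-mediated degradation read as increased yellow fluorescence (Ex 488/Em 500-530) by laser-scanning cytometry.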

[16] = measured here: cell count channel max response
[17] = measured here: lipid channel max response

COC(=O)C1=CO[C@@H](C)[C@@H]2CN3CC[C@]4(C(=O)Nc5c4ccc(OC)c5OC)[C@H]3C[C@H]12
inactive: Potency [1] | Potency [2] | Potency [3] | Potency [4] | Potency [5]

O=c1ccc2c(O)c3ccoc3cc2o1
7.8%: max response [8, 16]
27.4%: max response [8, 17]
inactive: Potency [6] | outcome [7] | activity change, negative = inhibition [8] 15.3% | Potency [9] | Potency [1] | Potency [2] | Potency [3] | Potency [4]

CCN1C[C@]2(C)CC[C@H](OC)[C@]34C5C[C@@H]6CC[C@@](O)(C5C(=O)O6)C(C13)[C@@H](OC(=O)c1ccccc1)C24
inactive: Potency [1] | Potency [2] | Potency [3] | Potency [4] | Potency [5]

Cc1c(CN2CCN(S(C)(=O)=O)CC2)sc2c(N3CCOCC3)nc(-c3cnc(N)nc3)nc12
active: Potency [1] 86.3 nM | Potency [2] 43.2 nM | Potency [3] 122 nM | Potency [4] 96.8 nM | Potency [10] 215 nM | Potency [11] 1210 nM

CC(NCCc1ccc(O)cc1)C(O)c1ccc(O)cc1 (stereo not given)
inactive: Potency [1] | Potency [2] | Potency [3] | Potency [4] | Potency [12]

O=C1NCCc2[nH]c(-c3ccncc3)cc21
-95%: activity change, negative = inhibition [13]
active: Potency [1] 21700 nM | Potency [2] 6850 nM | Potency [3] 6110 nM | Potency [4] 10900 nM | Potency [10] 9610 nM | Potency [11] 9610 nM
inactive: Potency [12]

CCC1CN2CCC1CC2C(O)c1ccnc2ccccc12 (stereo not given)
-1.23%: max response [8, 16]
inactive: Potency [14] | activity change, negative = inhibition [8] -3.02% | Potency [9] | Potency [15] | Potency [1] | Potency [2] | Potency [3] | Potency [4]
-3.67%: max response [8, 17]

CC(C)c1cnn2c(NCc3ccccc3)cc(N[C@@H](CO)[C@H](O)CO)nc12
inactive: Potency [12]
active: Potency [1] 2430 nM | Potency [2] 485 nM | Potency [3] 685 nM | Potency [4] 1720 nM | Potency [10] 607 nM | Potency [11] 482 nM
-93.9%: activity change, negative = inhibition [13]

CC1CCC(C(=O)N(c2cc(C#CC(C)(C)C)sc2C(=O)O)C2CCC(O)CC2)CC1 (stereo not given)
inactive: Potency [1] | Potency [2] | Potency [3] | Potency [4] | Potency [12]

CNC(=O)c1cc(COc2nnc(Nc3ccc(Cl)cc3)c3ccoc23)ccn1
inactive: Potency [1] | Potency [2] | Potency [3] | Potency [4] | Potency [12]

CC(=O)NC(CS)C(=O)O (stereo not given)
inactive: Potency [1] | Potency [2] | Potency [3] | Potency [4] | Potency [12]
-1.31%: activity change, negative = inhibition [13]

CN(C)c1ccc(-c2nc3ncc(Cl)c(N4CCN(CC(=O)Nc5nccs5)CC4)c3[nH]2)cc1
-16% [at 27.1 µM]: activity change, negative = inhibition [13]
inactive: Potency [1] | Potency [2] | Potency [3] | Potency [4] | Potency [12]

C[C@H](NC(=O)Cc1cc(F)cc(F)c1)C(=O)N[C@H](C(=O)OC(C)(C)C)c1ccccc1
-33%: activity change, negative = inhibition [13]
inactive: Potency [1] | Potency [2] | Potency [3] | Potency [4] | Potency [12]

CC[C@H](C)n1cc(C)c2c(C(=O)NCc3c(C)cc(C)[nH]c3=O)cc(-c3ccc(N4CCNCC4)nc3)cc21
inactive: Potency [1] | Potency [2] | Potency [3] | Potency [4] | Potency [12]

CN(C[C@@H]1COCCO1)S(=O)(=O)Nc1ccc2ccc3ncc(-c4cnn(C)c4)cc3c(=O)c2c1
inactive: Potency [1] | Potency [2] | Potency [3] | Potency [4] | Potency [12]

O=C(c1ccc(C(=O)N2CCC(N3CCCC3)CC2)c(Nc2ccccc2)c1)N1CCC(N2CCCC2)CC1
inactive: Potency [1] | Potency [2] | Potency [3] | Potency [4] | Potency [12]

Nc1cccc(-c2cc3c(Oc4cccc(O)c4)ncnc3[nH]2)c1
inactive: Potency [1] | Potency [4] | Potency [12]
active: Potency [2] 34300 nM | Potency [3] 30600 nM
-8.51%: activity change, negative = inhibition [13]

Cc1ccc(C(C)(O)c2nc3ccccc3s2)c(C)c1 (stereo not given)
inactive: Potency [1] | Potency [2] | Potency [3] | Potency [4] | Potency [12]

CC(C)(C)OC(=O)CN(Cc1ccc(Cl)cc1)Cc1ccc([N+](=O)[O-])s1
inactive: Potency [1] | Potency [2] | Potency [3] | Potency [4] | Potency [12]

CCc1c(O)cc(O)c(C(=O)c2ccc(OCCN3CCOCC3)c(OC)c2)c1CC(=O)N(CCOC)CCOC
inactive: Potency [12]
active: Potency [1] 12200 nM | Potency [2] 6110 nM | Potency [3] 5440 nM | Potency [4] 3430 nM
-26.7%: activity change, negative = inhibition [13]

C[C@]12CC[C@@H]3c4ccc(O)cc4C[C@@H](CCCCCCCCCS(=O)CCCC(F)(F)C(F)(F)F)[C@H]3[C@H]1CC[C@H]2O (stereo not given in full)
inactive: Potency [1] | Potency [2] | Potency [3] | Potency [4] | Potency [12]

CC[C@@]1([C@@H]2O[C@@H]([C@H]3O[C@@](O)(CO)[C@H](C)C[C@H]3C)C[C@H]2C)CC[C@H]([C@]2(C)CC[C@]3(C[C@H](O)[C@@H](C)[C@@H]([C@@H](C)[C@@H](OC)[C@H](C)C(=O)O)O3)O2)O1
inactive: Potency [12]
active: Potency [1] 376 nM | Potency [2] 3350 nM | Potency [3] 4210 nM | Potency [4] 1060 nM

C[C@H](O)[C@@H]1C(=O)N2C(C(=O)O)=C(S[C@@H]3CN[C@H](CNS(N)(=O)=O)C3)[C@@H](C)[C@@H]12
inactive: Potency [1] | Potency [2] | Potency [3] | Potency [4] | Potency [12] | Potency [13]

COc1nccc(-c2c(-c3ccc(F)cc3)ncn2C2CCC(O)CC2)n1 (stereo not given)
inactive: Potency [1] | Potency [2] | Potency [3] | Potency [4] | Potency [12] | Potency [13]

Cc1ccc(S(=O)(=O)OCC(=O)Nc2ccc(C(=O)O)c(O)c2)cc1
2.59%: activity change, negative = inhibition [13]
inactive: Potency [1] | Potency [2] | Potency [3] | Potency [4] | Potency [12]

CC(C)(F)C[C@H](N[C@@H](c1ccc(-c2ccc(S(C)(=O)=O)cc2)cc1)C(F)(F)F)C(=O)NC1(C#N)CC1
inactive: Potency [1] | Potency [2] | Potency [3] | Potency [4] | Potency [12]
